This passage reports Potency results from PubChem BioAssay AID651599 (National Center for Advancing Translational Sciences (NCATS), 2012).

Records with an inconclusive call do not appear. Entries that show only a call come without a potency. Activity calls are given as the source filed them. The call rests on the fitted dose curve; in most records, active means well fitted inhibition curve with a large enough effect; inconclusive means small, poorly fitted or top-dose-only effect; inactive means no such curve, though single readings can be large or run the other way.
Potency means the concentration at half of the fitted maximal effect.

In the assay the target is Tumor susceptibility gene 101 protein (Homo sapiens) (UniProt Q99816). Put plainly: qHTS Assay for Iinhibitors of HIV-1 Budding by Blocking the Interaction of PTAP/TSG101: Hit Validation in TR assay. To be noted: Tsg101 binding domain + Texas Red-labeled PTAP peptide, fluorescence polarization, 20 min; series mostly up to 57.5 µM. The text has this: Stages of the HIV-1 replication cycle, specifically virus assembly and release, provide underexploited targets for the development of novel antiviral inhibitors. The late stages of HIV-1 replication are mediated by the Gag precursor protein, Pr55Gag. Expression of Pr55Gag is both necessary and sufficient for the production of virus-like particles from Gag-expressing cells. The Gag protein hijacks key host proteins involved in endocytic machinery of the host cell to promote endosomal processing and viral budding. The budding process requires a direct interaction between a […] (PTAP) motif in the p6 domain of Gag and the cellular endosomal sorting protein known as Tsg101. In this way, the Gag PTAP motif promotes the host cells to recruit viral particles to the plasma membrane where the new viral particles are released, effectively turning the host cells into viral factories. A fluorescence anisotropy assay has been developed to quantitatively measure the PTAP-Tsg101 interaction which can be used to screen for inhibitors of this interaction.
Tumor susceptibility gene 101 protein (Homo sapiens), sequence (Q99816 whole entry, looked up, the tested form may be a part): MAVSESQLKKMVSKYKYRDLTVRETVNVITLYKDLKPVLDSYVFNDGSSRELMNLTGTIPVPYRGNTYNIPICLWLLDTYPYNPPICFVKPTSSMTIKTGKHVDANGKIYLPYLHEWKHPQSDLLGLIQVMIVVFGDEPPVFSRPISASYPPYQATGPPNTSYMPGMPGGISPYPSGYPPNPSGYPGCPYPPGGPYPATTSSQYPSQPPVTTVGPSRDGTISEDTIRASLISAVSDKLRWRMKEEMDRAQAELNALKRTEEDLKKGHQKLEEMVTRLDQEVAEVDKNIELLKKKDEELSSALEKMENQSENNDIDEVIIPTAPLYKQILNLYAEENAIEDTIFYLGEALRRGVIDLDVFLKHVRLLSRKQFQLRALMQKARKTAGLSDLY
This hit validation assay is similar to the primary assay but uses the Texas Red label instead of FITC.
NIH Molecular Libraries Probe Production Network [MLPCN]
NIH Chemical Genomics Center [NCGC]
PI Name: Dr. Eric Freed, NCI
Two uL of the Tsg101 binding domain in buffer (10 mM HEPES pH 7.5; 0.15 M NaCl, 0.01% Tween 20; 3 mM EDTA;0.1 mM TCEP) was dispensed into Greiner black MB 1536-well plates (final concentration 10 uM). Then, 23 nL of compounds or DMSO were delivered to each well using a pin tool. Finally, 2 uL of a TR-labeled peptide containing the PTAP motif (1) in the same buffer was dispensed (50 nM final concentration) and the binding was allowed to proceed for 20 min. at r.t. Fluorescent polarization was determined using TR excitation and polarized emission filters on a Perkin Elmer Viewlux.
Keywords: Tsg101, PTAP, Gag, HIV, fluorescent polarization, MLSMR, MLPCN, NIH Roadmap, qHTS, NCGC
In general terms: In qHTS, concentration-response curves come from the screen itself.
For `CCN(CC)c1ccc(/C=C/C(=O)c2ccc(Br)cc2)cc1`, the Potency was 16.3 µM (active).

Regarding `Cc1cc([N+](=O)[O-])ccc1-c1ccc(/C=N/NC(=O)Cc2ccccc2)o1`, the Potency result is “inactive”.

For `Cc1cccc(N2C(=O)c3cccc4c(N)ccc(c34)C2=O)c1`, the Potency entry is “inactive”.

Consider `CCN(C(=O)c1sc2nc3n(c(=O)c2c1C)CCCC3)c1ccccc1F`, for which the Potency entry is “inactive”.

As for `CCCCNc1ccc2c3c(cccc13)C(=O)N(CCCC)C2=O`, the Potency entry was “inactive”.

For `Oc1c(C=Nc2ccccc2)sc2ccccc12`, the Potency is 36.6 µM (active).

Take `CC1=Nc2ccccc2/C1=C\c1nc(-c2ccc(F)cc2)oc1O`: the Potency entry was “inactive”.

Take `COc1ccc(OC)c(/C=C(\C#N)c2nc(-c3ccc(F)cc3)cs2)c1`: the Potency entry is “inactive”.

For `Cn1c2ccc(F)cc2c2nc3ccccc3nc21`, the Potency entry is “inactive”.

On to `Oc1[nH]c2ccccc2c1N=Nc1ccccc1`, for which the Potency entry is “inactive”.

`Cc1n[nH]c(C)c1N1C(=O)c2cccc3c(N4CCCCCC4)ccc(c23)C1=O`: the Potency entry is “inactive”.

`Cc1cc(-c2cccs2)c2c(N)c(C(=O)c3ccc4c(c3)OCO4)sc2n1`: the Potency entry is “inactive”.

For `CC(C)(C)C(=O)c1sc2nc(-c3cccs3)cc(C(F)(F)F)c2c1N`, the Potency result was “inactive”.

Turning to `CCN(CC)c1ccc2cc(NC(=O)CCC(=O)O)c(=O)oc2c1`, the Potency entry was “inactive”.

For the molecule `Clc1ccc(C2=CC(c3ccco3)n3ncnc3N2)cc1` (stereo not given), the Potency result is “inactive”.

On to `O=C1Nc2ccc(F)cc2C12Nc1ccccc1-c1nnc(SCc3ccccc3)nc1O2` (stereo not given), for which the Potency result was “inactive”.

As for `O=c1oc2c(CN3CCCCC3)c(O)ccc2cc1-c1nc2ccccc2[nH]1`, the Potency result was “inactive”.

As to `CC1(C)CC(=O)C2=C(C1)OC(N)=C(C#N)C2c1cc2c(cc1[N+](=O)[O-])OCO2` (stereo not given), the Potency result was “inactive”.

`Cc1cc[n+](-c2[nH]c(=O)sc2/C=N/NC([S-])=Nc2ccccc2)cc1C`: the Potency result was “inactive”.

In the case of `COc1cccc(/C(O)=C/c2nc3ccc(C(=O)NCCc4ccc(Cl)cc4)cc3[nH]c2=O)c1`, the Potency result was “inactive”.

For the molecule `CCOC(=O)/C(C#N)=C\c1ccc(N2CCN(C/C=C/c3ccccc3)CC2)cc1`, the Potency entry is “inactive”.

Turning to `COc1ccc2nc3ccccc3nc2c1NC(=O)c1ccc(Cl)cc1Cl`, the Potency entry is “inactive”.

In the case of `O=C1/C(=C/c2cccc(F)c2)Oc2cc(O)ccc21`, the Potency entry was “inactive”.

With `Nc1c(C(=O)Nc2ccc(F)cc2)sc2nc(-c3cccs3)cc(C(F)(F)F)c12`, the Potency entry is “inactive”.

With `C/C(=N/NC(=O)c1ccncc1)c1cc2ccc(O)cc2oc1=O`, the Potency entry is “inactive”.

Consider `CCNc1cccc2c1C(=O)N(C)C2=O`, for which the Potency entry was “inactive”.

On to `N#Cc1cccc(NC(=O)CSc2ccc3c4c(cccc24)C(=O)c2ccccc2-3)c1`, for which the Potency result is “inactive”.

`Nc1ccc2c3c(cccc13)C(=O)N(c1ccccc1)C2=O`: the Potency result was “inactive”.

In the case of `CCN(CC)c1ccc2cc(S(=O)(=O)c3ccc(Cl)cc3)c(=O)oc2c1`, the Potency entry was “inactive”.

In the case of `O=S(=O)([N-]c1nc2ccccc2nc1-[n+]1ccc(-c2ccncc2)cc1)c1ccccc1`, the Potency result was “inactive”.

Take `CCOC(=O)c1ccc(NC(=O)CSc2nc(-c3cccs3)cc(C(F)(F)F)c2C#N)cc1`: the Potency result was “inactive”.

With `CC(=O)Nc1ccc2nc3c(=O)[nH]c(=O)[nH]c3nc2c1`, the Potency entry is “inactive”.

Regarding `CN1CCc2c(sc(NC(=O)CSc3ccc(F)cc3)c2-c2nc3ccccc3s2)C1`, the Potency entry was “inactive”.

Regarding `CCc1cccc2cc3c(N)c(C(=O)Nc4ccc(S(=O)(=O)N5CCCC5)cc4)sc3nc12`, the Potency result is “inactive”.

In the case of `CCn1c(C)cc(C=C2C(=O)c3ccccc3C2=O)c1C`, the Potency result is “inactive”.

As for `O=c1[nH]c(=O)n(-c2cc(Br)c(O)c(Br)c2)cc1Br`, the Potency result is “inactive”.

Regarding `O=c1oc2ccccc2nc1/C=C(\O)c1ccc(Br)cc1`, the Potency result is “inactive”.

For `O=C1/C(=N\S(=O)(=O)c2cccs2)C([n+]2cccc(Cc3ccccc3)c2)=C([O-])c2ccccc21`, the Potency entry was “inactive”.

Regarding `O=[N+]([O-])c1cc(Cl)cc(/C=N/NC(=S)Nc2ccc(S(=O)(=O)N3CCOCC3)cc2)c1O`, the Potency result was “inactive”.

In the case of `CCCCNc1c2c3c(cccc3n(C)c1=O)C(=O)c1ccccc1-2`, the Potency result is “inactive”.
